This note sets out measurements from PubChem BioAssay (EPA / NIEHS).

Results filed as inconclusive are left out. The source made the active and inactive calls. The calls were made as follows: active = hit-call score of the fitted dose curve at least 0.9, where 1 is the maximum; inconclusive = response in the unintended direction; inactive = score below 0.9.

Read-out in this experiment: ABC Transporter (ABCB1), ABCB1 (gene 5243)
Kind of experiment: CLD_ABCB1_48hr: CellzDirect (CLD) Gene Expression Assay for ABC Transporter (ABCB1) at 48 hours (AID 2283695).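 As to AC50: potency for induction meaning increase of mRNA over DMSO vehicle.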 The protocol: CLD_48hr is a cell-based, multiplexed-readout assay that uses hepatocyte, a human liver primary cell, with measurements taken at 48 hours after chemical dosing in a 96-well plate.CLD_ABCB1_48hr is one of 16 assay component(s) measured or calculated from the CLD_48hr assay. It is designed to make measurements of mRNA induction, a form of inducible reporter, as detected with chemiluminescence signals by Quantitative Nuclease Protection Assay (qNPA) technology.Data from the assay component CLD_ABCB1_48hr was analyzed at the endpoint, CLD_ABCB1_48hr, in the positive analysis fitting direction relative to DMSO as the negative control and baseline of activity. Using a type of inducible reporter, gain-of-signal activity can be used to understand changes in the reporter gene as they relate to the gene ABCB1. Furthermore, this assay endpoint can be referred to as a primary readout. To generalize the intended target to other relatable targets, this assay endpoint is annotated to the transporter intended target family, where subfamily is ABC transporter.
Human hepatocyte cultures were treated daily for two consecutive days with fresh dosing solutions containing appropriate concentrations of the 320 ToxCast chemicals (chemical identities were blinded to CellzDirect and other ToxCast collaborators), vehicle control (0.2% DMSO), and positive control inducers as summarized in Table 1. Due to the large number of treatment groups and chemicals examined, the ToxCast chemicals were divided into two groups (spanning two independent cultures of hepatocytes from separate donor preparations (Hu778: ToxCast plates 1 and 2; Hu776: ToxCast plates 3 and 4). Each preparation of human hepatocyte cultures was treated with respective vehicle control, medium only control, set of six positive controls/reference chemicals for the five hepatic receptor pathways, and a subset of eight of the ToxCast chemicals (indoxacarb, pyrithiobac-sodium, norflurazon, cyhalofop-butyl, methomyl, thiram, acetochlor, and propiconazole). These replicate data, coupled with internal replicates designed within the blinded ToxCast chemical library, provided additional data to evaluate interindividual differences between hepatocyte preparations and their potential impact on chemical profiles.Cell morphology and integrity were evaluated using phase-contrast microscopy as an indicator of hepatocyte cell health (Tyson & Green, 1987). Cultures for each treatment group (i.e., media, vehicle [0.2% DMSO], positive control inducers [multiple concentrations], and the ToxCast chemicals [multiple concentrations]) were observed and cell morphology was assessed relative to vehicle control cultures at each harvest time point (0, 6, 24, or 48 h). […] Images were evaluated at the conclusion of the study to assess changes in cell integrity and account for the effects of chemical exposure on uncharacteristic changes in concentration-dependent gene expression profiles. The results from these determinations of apparent cytotoxicity were annotated (yes/no) alongside the corresponding qNPA data for reference.At the conclusion of each treatment period, hepatocyte cultures (96-well) were washed with 1 volume of HBSS, lysed by addition of 25 ul ArrayPlate lysis buffer (HTG, Tucson, AZ), and 70 ul/well of Denaturation Oil, denatured by incubation at 95C for 10 min, and frozen at approximately -70C until analysis by nuclease protection assay (qNPA) (Roberts et al., 2007). For qNPA analysis, cell lysates were thawed at 50C for approximately 30 min, qNPA probes were added, and samples were incubated at 95C for 10 min to begin the detection process by denaturing the target RNA, dissociating the duplexes and secondary structure hybridization. At the conclusion of the hybridization period, S1 nuclease reagent was added to each sample to digest all nonprotected nucleotides at 50C for 60-90 min. […]
Regarding `CCCCOC(=O)c1ccccc1C(=O)OCCCC`, the compound was called inactive.
The same measure, in the same setting: with `CCOc1cc(Oc2ccc(C(F)(F)F)cc2Cl)ccc1[N+](=O)[O-]` the entry was “inactive”; with `CCOC(=O)C(Cl)Cc1cc(-n2nc(C)n(C(F)F)c2=O)c(F)cc1Cl` (stereo not given), “inactive”; with `CCc1nn(C)c(C(=O)NCc2ccc(C(C)(C)C)cc2)c1Cl`, “inactive”.
Still for that read-out and setting: the same measure for `COC(=O)N(OC)c1ccccc1COc1ccn(-c2ccc(Cl)cc2)n1`: “inactive”; for `COc1nc(C)nc(NC(=O)NS(=O)(=O)c2ccccc2Cl)n1`: “inactive”.
For `CCNc1nc(Cl)nc(NC(C)C)n1`, the call was inactive.
`COC(=O)c1ccccc1C(=O)OC`: the compound was called inactive.
Still for that read-out and setting: with `C#CCOS(=O)OC1CCCCC1Oc1ccc(C(C)(C)C)cc1` (stereo not given) the entry was “inactive”; with `Fc1ccc(Oc2ccnc3cc(Cl)cc(Cl)c23)cc1`, “inactive”; with `COc1cnc(OC)n2nc(NS(=O)(=O)c3c(OCC(F)F)cccc3C(F)(F)F)nc12`, “inactive”.
Usually AC50 stands for the concentration at which the activity in the assay is half-maximal. On to `N#Cc1nn(-c2c(Cl)cc(C(F)(F)F)cc2Cl)c(N)c1S(=O)C(F)(F)F` (stereo not given), for which the AC50 was 4.65 µM (active).
As to `COC(=O)C=C(C)OP(=O)(OC)OC`, the compound was classed as inactive.
On the same count and under the same terms, the same measure for `O=C(O)COc1nc(Cl)c(Cl)cc1Cl`: “inactive”.
With `OC(c1ccc(Cl)cc1)(c1cncnc1)c1ccccc1Cl` (stereo not given), the AC50 is 17.2 µM (active).
Take `C=CCC1=C(C)C(OC(=O)C2C(C=C(C)C)C2(C)C)CC1=O` (stereo not given): the outcome was inactive.
The same measure, in the same setting: with `N#CC(CCc1ccc(Cl)cc1)(Cn1cncn1)c1ccccc1` (stereo not given) the entry was “inactive”; with `CCCCNC(=O)n1c(NC(=O)OC)nc2ccccc21`, “inactive”; with `CC(C)Oc1cc(-n2nc(C(C)(C)C)oc2=O)c(Cl)cc1Cl`, “inactive”.
For the compound `CCOC(=O)CC(SP(=S)(OC)OC)C(=O)OCC` (stereo not given), the result was inactive.
For `CC(C)(C)c1ccc(CSc2cnn(C(C)(C)C)c(=O)c2Cl)cc1`, the compound was called inactive.
On the same count and under the same terms, with `COc1nc(NC(C)C)nc(NC(C)C)n1` the entry was “inactive”; with `CC1COC(Cn2cncn2)(c2ccc(Oc3ccc(Cl)cc3)cc2Cl)O1` (stereo not given), “inactive”; with `COC(=O)C(C)Oc1ccc(Oc2ccc(Cl)cc2Cl)cc1` (stereo not given), “inactive”.
The same measure, in the same setting: the same measure for `Cc1cc(Cl)ccc1OCC(=O)O`: “inactive”; for `COP(=S)(OC)Oc1nc(Cl)c(Cl)cc1Cl`: “inactive”.
On to `CO/C=C(/C(=O)OC)c1ccccc1Oc1cc(Oc2ccccc2C#N)ncn1`, for which the AC50 was 30.2 µM (active).
Regarding `Cc1ccc(-c2c(Cl)nc(C#N)n2S(=O)(=O)N(C)C)cc1`, the outcome was inactive.
Same read-out and setting: the same measure for `CCCCC(CC)COC(=O)c1ccccc1C(=O)OCC(CC)CCCC` (stereo not given): “inactive”; for `CS/C(C)=N/OC(=O)N(C)SN(C)C(=O)O/N=C(\C)SC`: “inactive”.
The same measure, in the same setting: the same measure for `CNC(=O)ON=CC(C)(C)SC`: “inactive”; for `N#Cc1cc(Br)c(O)c(Br)c1`: “inactive”; for `CC(C)C1(C)N=C(c2nc3ccccc3cc2C(=O)O)NC1=O` (stereo not given): “inactive”.
For the compound `CCCCNC(=O)OCC#CI`, the call was inactive.
Still for that read-out and setting: the same measure for `COc1ccc(C(c2ccc(OC)cc2)C(Cl)(Cl)Cl)cc1`: “inactive”.
On the same count and under the same terms, with `Cc1c(F)c(F)c(COC(=O)C2C(/C=C(\Cl)C(F)(F)F)C2(C)C)c(F)c1F` (stereo not given) the entry was “inactive”.
Same read-out and setting: with `CCCN(CCC)c1c([N+](=O)[O-])cc(S(N)(=O)=O)cc1[N+](=O)[O-]` the entry was “inactive”; with `CCCC1COC(Cn2cncn2)(c2ccc(Cl)cc2Cl)O1` (stereo not given), “inactive”.
As to `C=CCC1=C(C)[C@@H](OC(=O)[C@@H]2[C@@H](C=C(C)C)C2(C)C)CC1=O`, the compound was called inactive.
Same read-out and setting: with `COc1nc(C)nc(NC(=O)NS(=O)(=O)c2ccccc2CCC(F)(F)F)n1` the entry was “inactive”.
